Assay outcomes from PubChem BioAssay.
G9a inh: G9a (human) methyltransferase inhibition; G9a H3K9 monomethylation, AlphaScreen, 2 h; Potency, µM (doses to about 102 µM), for inactives: top-dose activity, negative = inhibition, most hits filed as inhibitors; hit rate 8.8% among 350,000; AID 504332; also: potency is read from the fitted curve at half-maximal effect; % is scaled to controls: 0 for no effect and ±100 for the full control effect; nearly all actives have a fitted effect of over 75% in size
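Compounds were preincubated with 20 nM G9a for 15 min, after which biotinylated H3K9 peptide (500 nM) and SAM (20 uM) started a 2 h room-temperature reaction. Monomethylated product was quantified by antibody-based AlphaScreen chemiluminescence.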
PLK1 PBD block: blocks phosphopeptide binding to human PLK1 polo-box domain | P53350 | Plk1 PBD binding of FITC phosphopeptide, fluorescence polarization | Potency, µM, for inactives: max response, negative = inhibition, actives largely listed as inhibitors | hit rate 2.8% among 360,000 | AID 720504; also: potency is read from the fitted curve at half-maximal effect; series mostly up to about 57 µM; % is scaled to controls: 0 for no effect and ±100 for the full control effect; nearly all actives have a fitted effect of over 65% in size
PI5P4Ka inh: inhibitors of human PI5P4K alpha. max response, %. hit rate 1.2% among 330,000. PI5P4Kalpha enzyme, ADP-Glo luminescence, 60 min; hits give low values. AID 652105; active = max response of -50% or lower; inconclusive = between -30% and -50%; inactive = -30% or higher; also: value at the top dose of about 77 µM; % is scaled to controls: 0 for no effect and ±100 for the full control effect
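PI5P4Kalpha ADP-Glo assay; 5 microM ATP final; 60 min RT reaction; HEPES pH 7.4/EGTA/CHAPS, 5% DMSO; controls lacking substrate or enzyme; luminescent end-point.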
JMJD2A Tudor inh: JMJD2A Tudor domain (human) inhibition. AlphaScreen JMJD2A-Tudor / H3K4me3 peptide binding. Potency, µM (titrated, usually from 114 µM), without a hit: top-dose activity change, negative = inhibition, actives largely listed as inhibitors. hit rate 4.4% among 390,000; also: potency is read from the fitted curve at half-maximal effect; % is scaled to controls: 0 for no effect and ±100 for the full control effect; nearly all actives have a fitted effect of over 50% in size
HP1b binding inh: HP1-beta chromodomain-methylated histone interaction inhibition | AlphaScreen HP1-beta / biotin-H3K9me3 peptide binding | Potency, µM (top dose mostly 114 µM), without a hit: at the highest dose activity change, negative = inhibition, hits mostly inhibitors | hit rate 0.56% among 390,000; also: potency is read from the fitted curve at half-maximal effect; nearly all actives have a fitted effect of over 70% in size
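Compound inhibition of the preformed complex between 50 nM HP1-beta and 50 nM biotinylated H3K9me3 peptide was read by AlphaScreen. Buffer was PBS pH 7.4 with 0.01% Tween-20. Incubations ran 30 min at room temperature, with 10 ug/mL donor/acceptor beads.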
BAZ2B block: BAZ2B (human) inhibition; Q9UIF8; AlphaScreen BAZ2B-H3K14Ac peptide displacement; Potency, µM (titrated, usually from 114 µM), for inactives: at the highest dose activity change, negative = inhibition, hits mostly inhibitors; hit rate 4.4% among 360,000; AID 504333; also: potency is read from the fitted curve at half-maximal effect; % is scaled to controls: 0 for no effect and ±100 for the full control effect; nearly all actives have a fitted effect of over 60% in size
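Inhibition is scored as reduced AlphaScreen emission. The BAZ2B/b-H3(5-23)K14Ac complex (50 nM each) in PBS pH 7.4, 0.01% Tween-20 meets compound (up to 110 uM) for 30 min at RT before bead addition.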
Active calls of the source: *; ? = inconclusive; nt = not tested or not shown; ! = not active in a repeat; [ ] = dose if it differs, or a comment. Sampled rows, rich in hits. Any-hit rate of the full collection: about 12%. Unless noted, calls follow the shape of the dose curve; as a rule, active = well fitted curve in the direction sought with a large enough effect; inconclusive = small, poorly fitted or top-dose-only effect, or another doubt; inactive = no such curve, though single readings can be large; an effect the other way counts as inactive or inconclusive.

SMILES | G9a inh | PLK1 PBD block | PI5P4Ka inh | JMJD2A Tudor inh | HP1b binding inh | BAZ2B block
Cc1cc(C)n(-c2nnc3c4ccccc4n(C)c3n2)n1 | 1% | 3% | 0 | 79µM* | 41% | 11µM*
CCc1nc2ccc(C(=O)NCCc3ccccn3)cn2c1N(CC)CCOC | nt | -2% | 3 | nt | nt | nt
O=C(NCc1n[nH]c(=S)n1-c1ccccc1)c1ccco1 | 8.9µM* | -15% | nt | 16µM* | 27% | 8%
NS(=O)(=O)c1ccc(-c2ccc(/C=C3\SC(=S)N(C4CCS(=O)(=O)C4)C3=O)o2)cc1 (configuration not stated) | ? | 5% | -10 | -20% | 12% | -28%
N#Cc1c(Nc2cccc(F)c2)sc(C(=O)c2ccc(Cl)cc2)c1N | 11µM* | nt | nt | -15% | 5% | ?
Fc1ccc(NC(=S)Nc2cccc3cnccc23)cc1 | 35µM* | ? | 7 | -14% | -12% | -36%
CCCOc1ccc(C(=O)CCC(=O)OCC(=O)Nc2ccc(OCC)cc2)cc1 | 2%[12.7 µM] | nt | nt | nt | nt | -4%
O=C(CSc1ncccc1C(=O)Oc1ccccc1Cl)Nc1ccccc1Cl | -5%[59 µM] | nt | nt | -5% | 23% | 22%
COc1ccc(-c2cnc3nc(/N=C/N(C)C)nn3c2/N=C/N(C)C)cc1 | 29% | 24µM* | -10 | -20%[11.4 µM] | -14% | -2%
Cc1ccc(C2C(C#N)=C(N)Oc3n[nH]c(-c4cccnc4)c32)o1 (configuration not stated) | 79µM* | ? | ? | -8% | 31% | ?
O=C(Nc1ccc(Nc2ccccc2)cc1)C1CC1 | 25µM* | -1% | -2 | ? | 7% | ?
CCCCNC(=O)CCC(=O)Nc1ccc2nc(N3CCN(C)CC3)cc(C)c2c1 | -9%[59 µM] | -3% | 1 | -20% | 12%[57 µM] | -20%
CN1CCc2c(sc3c2C(=O)NC(c2ccc(-c4cccc(Cl)c4)o2)N3)C1 (configuration not stated) | nt | -6% | -26 | 50µM* | ? | 40µM*
CC(C)(C)NC(=O)COC(=O)c1cncc(Br)c1 | 24%[59 µM] | 30µM* | -16 | -15%[11.4 µM] | -7% | -4%
CCOc1ccc(N2CC(c3nc4ccccc4n3Cc3cccc(C)c3)CC2=O)cc1 (configuration not stated) | ? | nt | nt | -34% | -5% | -21%
S=c1[nH]nc(-c2ccc(Cl)cc2Cl)n1-c1ccccc1 | 6.3µM* | -22% | 2 | -13% | 28% | -28%
Cc1ccc(NC(=O)c2cc3ccccc3cc2O)cc1 | 8% | 3% | 0 | -13% | 23% | -17%
CC(C)(C)C(=O)NCc1ccc(C(=O)CN2C(=O)NC3(CCCC3)C2=O)s1 | -41% | -5% | 3 | -2% | 29% | 11%
CCc1ccccc1NC1=NCC(=O)N1C1CCCC1 | nt | 30µM* | -7 | -20% | -4% | ?
Cc1cnc(C=O)c2cccc([N+](=O)[O-])c12 | nt | -7% | -5 | nt | nt | nt
COc1ccc(OC(=O)C(C)N2C(=O)c3ccccc3C2=O)cc1 (configuration not stated) | -1% | -8% | -1 | 3% | 58% | 0%
O=C(NCc1ccc(Cl)cc1)c1ccc(Br)o1 | 18µM*! | -7% | 0 | -23% | 22% | 11%
O=C(c1cccnc1)N1CCC2CC1c1c(Cl)cccc12 (configuration not stated) | nt | -6% | 7 | nt | nt | nt
CC(=O)OCC1OC(n2c(S)c(C#N)c(-c3ccccc3)c(C#N)c2=O)C(OC(C)=O)C(OC(C)=O)C1OC(C)=O (configuration not stated) | nt | ? | ? | -16% | 25% | nt
Cc1ccccc1C(=O)NCc1nc2cccnc2n1Cc1ccccc1 | 26%[59 µM] | nt | nt | -6% | 28%[57 µM] | -2%
SMILES | G9a inh | PLK1 PBD block | PI5P4Ka inh | JMJD2A Tudor inh | HP1b binding inh | BAZ2B block
O=C(Nc1nnc(S(=O)(=O)N2CCCCCC2)s1)c1ccc(Br)cc1 | 14µM*! | -13% | -3 | ? | ? | -39%
COc1ccc(S(=O)(=O)NC(=O)C2(C)CCN2C(=O)C2(c3ccc(Cl)cc3)CCC2)cc1 (configuration not stated) | nt | 0% | -4 | nt | nt | nt
CN(C(=S)NC(=O)Cc1ccccc1)c1ccccc1 | nt | 30µM* | 1 | -6%[57.1 µM] | 21% | -10%
CC1(C)C(c2cccs2)=[N+]([O-])C2(CCCCC/C2=N\O)N1O (configuration not stated) | -49%[59 µM] | -7% | nt | -8% | 8% | -4%
O=c1[nH]cnc2c1ncn2C1CCC(CO)O1 (configuration not stated) | nt | 4% | 0 | nt | nt | nt
Cn1cccc1Cc1nnc(SCC(=O)Nc2ccc(F)cc2)n1-c1ccc(F)cc1 | 45µM* | 24µM* | -5 | ? | -17% | ?
C[C@@H](C(=O)Nc1ccc2ccccc2c1)[C@H]1C[C@]1(C)[C@H](NS(=O)(=O)c1ccc(-c2ccccc2)cc1)c1ccccc1 | -50% | -9% | 2 | -25% | 15% | 0%
O=C(c1sc2cc([N+](=O)[O-])ccc2c1Cl)N1CCCCC1 | ? | -10% | -12 | ? | ? | ?
O=C(CC1C(=O)NCCN1Cc1ccccc1C(F)(F)F)NC1CCC1 (configuration not stated) | nt | -25% | 2 | -7% | 27% | -13%
CCN(CC)S(=O)(=O)c1cc(NC(=O)c2ccc(Br)s2)ccc1C | -21% | 19µM* | -29 | ? | -12% | -19%
O=C(Nc1ccc(Cl)cc1)OCCN1CCOCC1 | nt | -2% | 3 | -12% | 16%[57 µM] | nt
O=C(COC(=O)Cc1cccc(F)c1)NC(=O)NC1CCCCC1 | ? | -6% | 5 | -16% | 23% | 3%
O=C(CSc1nnc(-c2cc3ccccc3cc2O)n1Cc1ccco1)N1CCc2ccccc2C1 | ? | -19% | nt | -29% | 23% | -25%
C=C/C(C)=C/C[C@H]1C(=C)CCC2[C@](C)(C(=O)O)CCC[C@@]21C (some centres not stated) | -12%[12.7 µM] | 19µM* | 5 | ? | 34% | ?
CCOc1ccc(CNC(=O)Cn2ccc3cc(S(=O)(=O)N4CCCC4)ccc32)cc1 | 19% | 27µM* | -2 | ? | 18% | -8%[57.1 µM]
COc1ccccc1N1C(=O)C2C(c3ccccc3F)NN(C(=O)c3ccc(C)cc3)C2C1=O (configuration not stated) | 20µM* | -8% | 8 | -16% | 35% | -3%
CC1CCN(c2[nH]c(=S)c(C#N)c3c2CCCC3)CC1 | 32µM* | ? | nt | -6% | 32% | 8%
C#CCOCCOCCOCCNc1nc(N2CCOCC2)nc(N2CCN(C(=O)[C@H](CO)n3cc([C@@H](N)C(C)C)nn3)CC2)n1 | nt | 6% | -3 | -11% | 37% | nt
O=c1[nH]c(=S)[nH]c2c1C(C1CCCCC1)OC(C1CCCCC1)C2 (configuration not stated) | nt | -4% | -22 | nt | nt | nt
COc1ccccc1NC(=O)C1=C(C)Nc2nc3ccccc3n2C1c1cccc(Br)c1 (configuration not stated) | ? | nt | nt | -20% | 22% | -19%
